In PubChem BioAssay:
The source made the active and inactive calls. The rule behind the calls is not given here.

Target: Pantothenate synthetase (Mycobacterium tuberculosis (strain ATCC 25618 / H37Rv)) (UniProt P9WIL5)
Test: Recombinant Mtb pantothenate synthetase (PanC) inhibitors, coupled enzyme, confirmatory (AID 375);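 note: 0% = full reaction with vehicle and 100% = no enzyme background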
Conditions: coupled enzyme assay; at 10 µM, hits give high values

Sequence of Pantothenate synthetase (Mycobacterium tuberculosis (strain ATCC 25618 / H37Rv)) (P9WIL5 whole entry, looked up): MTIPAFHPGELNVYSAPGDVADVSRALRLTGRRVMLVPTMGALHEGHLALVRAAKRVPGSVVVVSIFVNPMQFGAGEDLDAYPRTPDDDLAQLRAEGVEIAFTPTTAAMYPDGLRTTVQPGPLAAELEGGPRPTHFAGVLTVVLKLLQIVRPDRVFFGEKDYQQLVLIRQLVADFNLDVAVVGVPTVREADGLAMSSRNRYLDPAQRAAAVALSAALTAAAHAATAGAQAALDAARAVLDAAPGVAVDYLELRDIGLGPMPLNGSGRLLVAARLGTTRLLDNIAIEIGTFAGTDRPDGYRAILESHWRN

**Q.** For `O=C(Nc1ccccc1)N(CCCN1CCOCC1)Cc1cc2cc3c(cc2[nH]c1=O)OCCO3`, which inhibition is on record?
**A.** 0% (inactive)

**Q.** Which inhibition does the source give for `CCC1Oc2ccc(C)cc2N(CC(=O)NCCCN2CCCCC2CC)C1=O` (centres undefined) here?
**A.** 4% (inactive)

**Q.** For `Cc1ccc(NC(=O)c2ccccc2O)cc1`, which inhibition is on record?
**A.** 1% (inactive)

**Q.** `Nn1c(Cc2ccccc2F)nnc1SCC(=O)N1CC(=O)Nc2ccccc21` was tested. Which inhibition did it give?
**A.** 0% (inactive)

**Q.** Which inhibition does the source give for `Cc1cc(C(=O)NCCCN2CCOCC2)n(-c2ccccc2)n1` here?
**A.** 0% (inactive)

**Q.** For `C/C(=C\c1ccco1)C1C(C#N)=C(N)OC2=C1C(=O)CC(C)(C)C2` (centres undefined), which inhibition is on record?
**A.** 12% (inactive)

**Q.** `O=C(CSc1nc2ccccc2n1CC(=O)N1CCCC1)Nc1nccs1` was tested. Which inhibition did it give?
**A.** 0% (inactive)

**Q.** How did the inhibition turn out when `O=C(NCC1CCCO1)c1cc(-c2ccncc2)nc2ccc(S(=O)(=O)N3CCOCC3)cc12` (centres undefined) was run?
**A.** 0% (inactive)

**Q.** Which inhibition does the source give for `Cc1cc(Br)ccc1NC(=O)CCN1C(=O)c2ccncc2C1=O` here?
**A.** 0% (inactive)

**Q.** With `CCC(Sc1ccc(C(=O)O)cc1)C(=O)O` (centres undefined) as the molecule, how does the inhibition read?
**A.** 2% (inactive)

**Q.** For `CN(C)CCOC(C)(c1ccccc1)c1ccccn1` (centres undefined), which inhibition is on record?
**A.** 0% (inactive)

**Q.** `CN(C)C(=O)Cn1c(SCC(=O)NC2CCCCC2)nc2ccccc21` was tested. Which inhibition did it give?
**A.** 0% (inactive)

**Q.** `CC1Cc2ccccc2N1CC(=O)NC(=O)NCc1ccco1` (centres undefined) was tested. Which inhibition did it give?
**A.** 2% (inactive)

**Q.** `O=C(c1ccc(-c2ccccc2)cc1)N1CCN(c2ncccn2)CC1` was tested. Which inhibition did it give?
**A.** 8% (inactive)

**Q.** For `O=C(CCCSc1nc2ccccc2s1)NC1=NCCS1`, which inhibition is on record?
**A.** 0% (inactive)

**Q.** With `O=c1cnnc(NCc2ccccc2)[nH]1` as the molecule, how does the inhibition read?
**A.** 0% (inactive)

**Q.** For `CC(=O)c1ccccc1Oc1nc(CN2CCOCC2)nc2scc(-c3cccs3)c12`, which inhibition is on record?
**A.** 3% (inactive)

**Q.** Which inhibition does the source give for `O=C(NCCN1CCCCCC1)c1ccc(CS(=O)(=O)c2ccc(Br)cc2)o1` here?
**A.** 0% (inactive)

**Q.** How did the inhibition turn out when `CCCCOc1ccc(OCCCN2CCOCC2)cc1` was run?
**A.** 2% (inactive)

**Q.** For `N#CC1=C(N)Oc2cc(O)ccc2C1C1CCCCC1` (centres undefined), which inhibition is on record?
**A.** 0% (inactive)

**Q.** How did the inhibition turn out when `O=C(O)CCNc1nc(-c2ccccc2)nc2ccccc12` was run?
**A.** 3% (inactive)

**Q.** Which inhibition does the source give for `CCOC(=O)c1ccc(NCc2nc3ccccc3[nH]2)cc1` here?
**A.** 4% (inactive)

**Q.** With `Cc1nnc2ccc(N3CCN(c4cccc(C(F)(F)F)c4)CC3)nn12` as the molecule, how does the inhibition read?
**A.** 0% (inactive)

**Q.** `CCOC(=O)CSC1=C(C#N)C(=O)NC2(CCCCC2)S1` was tested. Which inhibition did it give?
**A.** 3% (inactive)

**Q.** With `Cn1c(=O)c2c(nc(NCCNC(=O)c3ccco3)n2Cc2ccccc2Cl)n(C)c1=O` as the molecule, how does the inhibition read?
**A.** 0% (inactive)

**Q.** Which inhibition does the source give for `O=C1CCCN1Cc1ncnn1-c1ccccc1` here?
**A.** 4% (inactive)

**Q.** With `COc1cc(C2Oc3cc(C4Oc5cc(O)cc(O)c5C(=O)C4O)ccc3OC2CO)ccc1O` (centres undefined) as the molecule, how does the inhibition read?
**A.** 0% (inactive)

**Q.** `CCOC(=O)c1ccc2[nH]c(C)c(CN3CCN(C)CC3)c(=O)c2c1` was tested. Which inhibition did it give?
**A.** 0% (inactive)

**Q.** For `COc1cccc(Oc2ccc(N)cn2)c1`, which inhibition is on record?
**A.** 0% (inactive)

**Q.** `CCCCCCC(=O)c1c(C)[nH]c(C(=O)OCC)c1C` was tested. Which inhibition did it give?
**A.** 1% (inactive)

**Q.** How did the inhibition turn out when `Cc1cccc(CN2CCN(C(c3ccccc3)c3ccc(Cl)cc3)CC2)c1` (centres undefined) was run?
**A.** 11% (inactive)

**Q.** For `CCOC(=O)c1ccccc1NC(=O)COC(=O)C1=COCCO1`, which inhibition is on record?
**A.** 0% (inactive)

**Q.** `Cc1ccc(S(=O)(=O)NCCNC(=O)c2ccccc2)cc1` was tested. Which inhibition did it give?
**A.** 4% (inactive)

**Q.** Which inhibition does the source give for `NC(=O)c1sc2nc3c(c(-c4ccco4)c2c1N)CCC3` here?
**A.** 0% (inactive)

**Q.** Which inhibition does the source give for `CC1CN(C(=O)c2scc3c2OCCO3)CC(C)O1` (centres undefined) here?
**A.** 2% (inactive)

**Q.** With `CCOC(=O)CSC1=C(C#N)C(c2ccc(C)o2)CC(=O)N1` (centres undefined) as the molecule, how does the inhibition read?
**A.** 0% (inactive)

**Q.** Which inhibition does the source give for `N#Cc1c(SCC(=O)N2CCOCC2)nsc1SCC(=O)N1CCOCC1` here?
**A.** 0% (inactive)

**Q.** How did the inhibition turn out when `COc1ccc(-c2nnc(SCC(=O)Nc3cc(C)on3)n2C)cc1OC` was run?
**A.** 5% (inactive)

**Q.** For `C=CCOc1ccc(CN(C)CC(=O)N(CC(C)C)c2c(N)n(CC(C)C)c(=O)[nH]c2=O)cc1`, which inhibition is on record?
**A.** 0% (inactive)
